Results filed as inconclusive are left out. A number with no mark means an inactive call. The source made the active and inactive calls. Calls follow the shape of the dose curve; as a rule, active = well fitted curve in the direction sought with a large enough effect; inconclusive = small, poorly fitted or top-dose-only effect, or another doubt; inactive = no such curve, though single readings can be large; an effect the other way counts as inactive or inconclusive.

One experiment deals with RecQ-like DNA helicase BLM (Homo sapiens) (UniProt P54132). The experiment is described as follows: qHTS Validation Assay for Inhibitors of Bloom's syndrome helicase (BLM) (AID 2364). Also: potency is read from the fitted curve at half-maximal effect.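 As to activity change, negative = inhibition: plate controls were DMSO vehicle for no effect and enzyme-free control for full effect.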 The note with it: BLM helicase DNA unwinding, fluorescence, in vitro; series mostly up to 57.1 µM; activity change, negative = inhibition: at the top concentration. The method, boiled down: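 BLM 50 nM in 25 mM Tris-HCl pH 8.0, 5 mM NaCl, 2 mM MgCl2, 1 mM DTT, 0.01% Tween-20, 2.5 ug/ml poly(dI-dC); 15 min cpd preinc, RT. Start: 200 nM forked DNA + 2 mM ATP (final). TAMRA read, 2 reads 2 h apart.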
Sequence of RecQ-like DNA helicase BLM (Homo sapiens) (P54132 whole entry, looked up): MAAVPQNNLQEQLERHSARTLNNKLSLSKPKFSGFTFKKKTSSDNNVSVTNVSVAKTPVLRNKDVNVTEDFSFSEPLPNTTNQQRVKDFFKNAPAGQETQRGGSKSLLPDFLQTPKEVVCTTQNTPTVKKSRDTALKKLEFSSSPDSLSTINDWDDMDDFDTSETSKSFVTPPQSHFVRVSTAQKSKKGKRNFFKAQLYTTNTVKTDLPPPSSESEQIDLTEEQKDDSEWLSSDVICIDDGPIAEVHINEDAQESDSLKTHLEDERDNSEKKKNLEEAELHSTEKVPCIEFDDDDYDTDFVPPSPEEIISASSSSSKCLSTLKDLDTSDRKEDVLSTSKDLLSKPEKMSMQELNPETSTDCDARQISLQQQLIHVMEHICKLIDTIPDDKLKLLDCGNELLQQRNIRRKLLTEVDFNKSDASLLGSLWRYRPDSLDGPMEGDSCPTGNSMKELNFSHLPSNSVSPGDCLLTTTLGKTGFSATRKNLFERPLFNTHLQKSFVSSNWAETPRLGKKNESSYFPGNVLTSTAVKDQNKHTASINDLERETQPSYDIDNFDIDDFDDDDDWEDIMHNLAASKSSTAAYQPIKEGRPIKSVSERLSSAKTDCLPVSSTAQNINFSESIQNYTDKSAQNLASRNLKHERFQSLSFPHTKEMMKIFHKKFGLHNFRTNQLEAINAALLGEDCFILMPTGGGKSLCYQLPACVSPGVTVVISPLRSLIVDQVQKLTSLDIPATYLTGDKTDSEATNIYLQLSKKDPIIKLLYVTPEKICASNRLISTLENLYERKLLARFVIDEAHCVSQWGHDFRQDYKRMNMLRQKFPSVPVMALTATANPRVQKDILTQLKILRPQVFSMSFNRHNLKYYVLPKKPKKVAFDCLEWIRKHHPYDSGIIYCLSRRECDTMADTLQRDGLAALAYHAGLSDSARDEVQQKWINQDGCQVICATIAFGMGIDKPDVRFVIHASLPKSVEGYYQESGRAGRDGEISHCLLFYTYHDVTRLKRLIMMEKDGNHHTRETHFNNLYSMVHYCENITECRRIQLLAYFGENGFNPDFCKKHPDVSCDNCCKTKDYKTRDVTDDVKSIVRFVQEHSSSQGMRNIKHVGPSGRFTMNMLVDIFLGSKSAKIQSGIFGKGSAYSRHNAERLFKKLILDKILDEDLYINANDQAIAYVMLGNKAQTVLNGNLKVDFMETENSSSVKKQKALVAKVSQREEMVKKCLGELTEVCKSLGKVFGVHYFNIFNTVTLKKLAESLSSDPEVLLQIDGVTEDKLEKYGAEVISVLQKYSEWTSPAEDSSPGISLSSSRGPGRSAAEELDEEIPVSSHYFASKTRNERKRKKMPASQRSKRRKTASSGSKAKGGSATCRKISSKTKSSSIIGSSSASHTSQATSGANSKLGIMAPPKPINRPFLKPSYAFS
(In general: Quantitative high-throughput screening tests each substance at several concentrations.)
For `CC(N)=NCCCC(N)C(=O)O` (stereo not drawn), the “activity change, negative = inhibition” value was -12.1%.

Regarding `N.N.N.N.N.N.N.N.N.N.N.N.N.N.O.O.[Cl-].[Cl-].[Cl-].[Cl-].[Cl-].[Cl-].[Ru].[Ru].[Ru]`, the Potency is 12.6 µM (active).

Turning to `CC(C)C1NC(=O)[C@H](CCCCN)NC(=O)[C@@H](Cc2c[nH]c3ccccc23)NC(=O)[C@H](Cc2ccc(O)cc2)NC(=O)[C@H](C)N(C)C(=O)[C@H](Cc2ccccc2)NC1=O` (stereo partly drawn), the “activity change, negative = inhibition” value was -8.71%.

For the molecule `NC(=O)C1=CN(C2OC(COP(=O)(O)OP(=O)(O)OC[C@H]3O[C@@H](n4cnc5c(N)ncnc54)[C@H](OP(=O)(O)O)[C@H]3O)C(O)C2O)C=CC1` (stereo partly drawn), the “activity change, negative = inhibition” value is -10.6%.

Turning to `OC[C@H]1O[C@@H](n2cnc3c(NCCc4ccccc4)ncnc32)[C@H](O)[C@H]1O`, the “activity change, negative = inhibition” value was -10.6%.

In the case of `NC(=NCCC[C@H](N)C(=O)O)NO`, the “activity change, negative = inhibition” value is -9.83%.

Consider `OC[C@H]1O[C@@H](n2cnc3c(Nc4ccccc4)ncnc32)[C@H](O)[C@H]1O`, for which the “activity change, negative = inhibition” value was -8.86%.

As to `N[C@H](Cc1ccc(O)c(O)c1)C(=O)O`, the Potency is 28.2 µM (active).

For the molecule `C[C@]12CCC(=O)C=C1CC[C@@H]1C2[C@@H](O)C[C@@]2(C)[C@H]1CC[C@]2(O)C(=O)CO` (stereo partly drawn), the “activity change, negative = inhibition” value is -10.8%.

For `CN1C(=O)CCC1c1cccnc1` (stereo not drawn), the “activity change, negative = inhibition” value is -10.2%.

Consider `CC(=O)O[C@H]1C[C@@H]2CCC3C(CC[C@@]4(C)[C@H]3C[C@H]([N+]3(C)CCCCC3)[C@@H]4OC(C)=O)[C@@]2(C)C[C@@H]1[N+]1(C)CCCCC1` (stereo partly drawn), for which the “activity change, negative = inhibition” value is 66.1%.

Consider `N=C(N)SCCc1cccc(CCSC(=N)N)c1`, for which the “activity change, negative = inhibition” value was 23.7%.

Test system in the next experiment: not listed separately
Nature of the experiment: Validation screen for small molecules that induce DNA re-replication in MCF 10A normal breast cells (AID 463097). Also: 0% is about no effect; nearly all actives have a fitted effect of over 60% in size. The following applies: MCF 10A cells, DNA re-replication phenotype imaging; series mostly up to 46.1 µM; re-replication induction: at the top concentration. The essentials:
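Read-out is Hoechst total nuclear intensity by fluorescence scanning imager, flagging increased high-DNA-content nuclei. Compounds were incubated with MCF 10A cells for 48 hr (37 C, 5% CO2) before 40 min staining.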
In the case of `CNC(=O)[C@H]1O[C@@H](n2cnc3c(NCc4cccc(I)c4)ncnc32)[C@H](O)[C@H]1O`, the “re-replication induction” value was 12.6%.

In the case of `CC(N)=NCCCC(N)C(=O)O` (stereo not drawn), the “re-replication induction” value was 1.22%.

Take `Cc1cn([C@H]2C[C@@H](N=[N+]=[N-])[C@@H](CO)O2)c(=O)[nH]c1=O`: the “re-replication induction” value was -3.08%.

In the case of `N.N.N.N.N.N.N.N.N.N.N.N.N.N.O.O.[Cl-].[Cl-].[Cl-].[Cl-].[Cl-].[Cl-].[Ru].[Ru].[Ru]`, the “re-replication induction” value is 1.9%.

For the molecule `CN=C(N)NCCCC(N)C(=O)O` (stereo not drawn), the “re-replication induction” value was -6.48%.

`COc1c2c(nc3ccccc13)OC(C(C)(O)CO)C2` (stereo not drawn): the “re-replication induction” value is 2.26%.

For the molecule `CN1C2CC(OC(=O)C(CO)c3ccccc3)CC1C1OC12` (stereo not drawn), the “re-replication induction” value was -0.114%.

As to `CC(C)C1NC(=O)[C@H](CCCCN)NC(=O)[C@@H](Cc2c[nH]c3ccccc23)NC(=O)[C@H](Cc2ccc(O)cc2)NC(=O)[C@H](C)N(C)C(=O)[C@H](Cc2ccccc2)NC1=O` (stereo partly drawn), the “re-replication induction” value was -1.68%.

For `NCCC(=O)NCCc1cnc[nH]1`, the “re-replication induction” value was -0.846%.

For `O=C(Cc1ccc(Cl)c(Cl)c1)OCCN1CCCC1`, the “re-replication induction” value was -2.03%.

With `Cc1ccccc1N1CCN(S(=O)(=O)C[C@]23CCC(CC2NC(=O)[C@@H](N)CCS(C)(=O)=O)C3(C)C)CC1` (stereo partly drawn), the “re-replication induction” value was 0.838%.

As for `NC(=O)C1=CN(C2OC(COP(=O)(O)OP(=O)(O)OC[C@H]3O[C@@H](n4cnc5c(N)ncnc54)[C@H](OP(=O)(O)O)[C@H]3O)C(O)C2O)C=CC1` (stereo partly drawn), the “re-replication induction” value is -5.02%.

With `CC(=O)[C@@]1(O)CC[C@H]2C3CCC4=CC(=O)CC[C@]4(C)C3CC[C@@]21C` (stereo partly drawn), the “re-replication induction” value is -6.85%.

For the molecule `OC[C@H]1O[C@@H](n2cnc3c(NCCc4ccccc4)ncnc32)[C@H](O)[C@H]1O`, the “re-replication induction” value was 3.73%.

Turning to `CCCCCCCCCCCCCCC/C=C/[C@@H](O)[C@H](NC(=O)CCCCCCCCCCCCC)OC` (tested in a mixture with another compound), the “re-replication induction” value was -3.9%.

With `NCCNC(=O)c1ccc(Cl)cc1`, the “re-replication induction” value is -0.763%.

For `NC(=NCCC[C@H](N)C(=O)O)NO`, the “re-replication induction” value is -4.08%.

For `OC[C@H]1O[C@@H](n2cnc3c(Nc4ccccc4)ncnc32)[C@H](O)[C@H]1O`, the “re-replication induction” value was -4.7%.

On to `N[C@H](Cc1ccc(O)c(O)c1)C(=O)O`, for which the “re-replication induction” value was -2.07%.

With `Nc1nc(Nc2ccccc2)nc2c1ncn2[C@@H]1O[C@H](CO)[C@H](O)[C@H]1O`, the “re-replication induction” value was -2.66%.

`NC(=S)c1ccc[n+]([C@@H]2O[C@@H](COP(=O)([O-])OP(=O)(O)OC[C@H]3O[C@@H](n4cnc5c(N)ncnc54)[C@H](OP(=O)(O)O)[C@H]3O)C(O)C2O)c1` (stereo partly drawn): the “re-replication induction” value was 4.16%.

Regarding `O=C(O)CC[C@H](NC(=O)c1ccccc1C(=O)O)C(=O)O`, the “re-replication induction” value is -0.294%.

`NCC1OC(O[C@@H]2[C@H](O)[C@@H](OC3C(O)C(N)CC(N)C3OC3OC(CO)C(O)C(O)C3N)O[C@@H]2CO)C(N)C(O)C1O` (stereo partly drawn): the “re-replication induction” value was -2.84%.

For the molecule `COc1cc(=O)n(C)c2c(OCC(O)C(C)(C)O)cccc12` (stereo not drawn), the “re-replication induction” value was -0.0923%.

`C[C@]12CCC(=O)C=C1CC[C@@H]1C2[C@@H](O)C[C@@]2(C)[C@H]1CC[C@]2(O)C(=O)CO` (stereo partly drawn): the “re-replication induction” value was 0.513%.

Regarding `CN1C(=O)CCC1c1cccnc1` (stereo not drawn), the “re-replication induction” value was -10.2%.
